Laboratory results as given in PubChem BioAssay (NCATS).
“And” between values parts separate entries of the source, which are not always exact repeats. Identical values can stand only once. Values without a mark were called inactive. The source made the active and inactive calls. How the calls were made is not given here.

Target: Nuclear receptor subfamily 1 group I member 2 (Rattus norvegicus) (UniProt Q9R1A7)
Test: qHTS assay for small molecule activators of the rat pregnane X receptor (rPXR) signaling pathway (AID 651751)
Details: rPXR reporter cells, luciferase (One-Glo), 24 h
Further: 0% is about no effect.

Sequence of Nuclear receptor subfamily 1 group I member 2 (Rattus norvegicus) (Q9R1A7 whole entry, looked up): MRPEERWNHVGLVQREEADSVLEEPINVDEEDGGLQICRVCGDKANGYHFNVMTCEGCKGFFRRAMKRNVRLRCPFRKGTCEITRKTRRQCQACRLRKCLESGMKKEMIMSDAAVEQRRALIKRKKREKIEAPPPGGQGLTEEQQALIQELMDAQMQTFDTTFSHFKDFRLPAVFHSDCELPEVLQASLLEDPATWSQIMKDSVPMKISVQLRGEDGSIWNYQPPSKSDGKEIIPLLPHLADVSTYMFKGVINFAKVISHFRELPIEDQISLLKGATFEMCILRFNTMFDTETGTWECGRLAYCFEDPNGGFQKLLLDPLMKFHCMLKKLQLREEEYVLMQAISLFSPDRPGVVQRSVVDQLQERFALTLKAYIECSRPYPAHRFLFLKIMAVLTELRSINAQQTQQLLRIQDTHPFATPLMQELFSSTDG

| SMILES | max response |
| --- | --- |
| COc1ccc(Cl)cc1C(=O)NCCc1ccc(S(=O)(=O)NC(=O)NC2CCCCC2)cc1 | 1.29% |
| O=C1O[C@H]([C@@H](O)CO)C(O)=C1O | 2.78% and -0.0955% |
| Cc1cccc(Nc2cc(Cl)nc(SCC(=O)O)n2)c1C | -4.85% |
| Cc1cc2nc3c(=O)[nH]c(=O)nc-3n(C[C@H](O)[C@H](O)[C@H](O)CO)c2cc1C | 2.07% |
| NC(=O)N/N=C/c1ccc([N+](=O)[O-])o1 | -8.95% and -7.82% |
| CC(CN1c2ccccc2Sc2ccccc21)N(C)C (centres undefined) | 3.22% |
| O=C1NS(=O)(=O)c2ccccc21 | -2.55% |
| CNC(=O)Oc1ccc2c(c1)[C@]1(C)CCN(C)[C@@H]1N2C | 1.34% |
| Nc1ccc(S(=O)(=O)Nc2nccs2)cc1 | -1.7% |
| CN(C)CCOC(C)(c1ccccc1)c1ccccn1 (centres undefined) | 2.43% |
| CC(O)COc1ccccc1 (centres undefined) | 0.833% |

Tested on: not listed separately
Test: qHTS assay for small molecule activators of the human pregnane X receptor (PXR) signaling pathway (AID 720659)
Details: DPX-2 HepG2 CYP3A4-luciferase, 24 h; series mostly up to 92.3 µM; activation: at the top concentration

| SMILES | outcome | activation |
| --- | --- | --- |
| O=C1O[C@H]([C@@H](O)CO)C(O)=C1O | inactive | – |
| Cc1cccc(Nc2cc(Cl)nc(SCC(=O)O)n2)c1C | – | -3.28% |
| NC(=O)N/N=C/c1ccc([N+](=O)[O-])o1 | inactive | – |
| O=C1NS(=O)(=O)c2ccccc21 | – | -1.71% |
| CNC(=O)Oc1ccc2c(c1)[C@]1(C)CCN(C)[C@@H]1N2C | – | 29.5% |
| Nc1ccc(S(=O)(=O)Nc2nccs2)cc1 | – | -15.5% |
| CN(C)CCOC(C)(c1ccccc1)c1ccccn1 (centres undefined) | – | -0.171% |
| CC(O)COc1ccccc1 (centres undefined) | – | 0.411% |
